gsp antagonist: qHTS for Antagonists of gsp, the Etiologic Mutation Responsible for Fibrous Dysplasia/McCune-Albright Syndrome: qHTS. gsp-mutant cells, cAMP HTRF, 30 min. Potency, µM (doses to about 76.9 µM), for the others: top-dose activity change, negative = inhibition, usual class: inhibitors. hit rate 0.4% among 340,000; calls by dose curve; cell line not stated here;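 note: intracellular cAMP measured with PDE inhibitor Ro 20-1724 present during compound exposure; potency is the fitted concentration of half-maximal effect; % is set by controls: 0 for no effect and ±100 for the full control effect; nearly all actives have a fitted effect of over 65% in size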
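Cells, 2000/well, grown 16–24 h in DMEM 10% FBS with 0.5 mg/ml G418, then compounds plus […] (300 uM addition stock), 30 min at 37C. cAMP read by HTRF (cAMP-d2 and anti-cAMP antibody-K in lysis buffer) after 30 min RT.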
Akt phos inh: HTS Assay for Inhibitors of Akt Phophorylation: Primary Screen; Neuro2A IGF-stimulated pAkt S473 HTRF, 20 min; hits give low values; activity change, % for hits at 50 µM; hit rate 0.32% among 360,000; AID 651550, 2012; in the data active = activity change below about -80%; inconclusive = mostly about -51% to -80%; note: % is set by controls: 0 for no effect and ±100 for the full control effect
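Neuro2A cells (4,500/well, DMEM with 0.5% FBS) were treated with compound at a single 50 µM final concentration, stimulated with 6 nM IGF for 20 min at 37 °C, and lysed. Phospho-Akt Ser473 was read by HTRF as 665/615 ratio ×10^4.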
RXFP1 antagonist: qHTS Assay for Antagonists of the Relaxin Receptor RXFP1; HEK293-RXFP1, relaxin-stimulated cAMP HTRF, 30 min; hits give low values; hit rate 0.59% among 350,000; activity change, negative = inhibition, % at 57.5 µM; AID 1259400, 2018; Relaxin receptor 1 (Homo sapiens), Q9HBX9;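 active = activity change of -60% or lower, but not beyond a set lower limit; inconclusive = change between -60% and -40%, or beyond the set limit; inactive = change above -40%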; note: % is set by controls: 0 for no effect and ±100 for the full control effect
Target sequence (Q9HBX9 whole entry, looked up): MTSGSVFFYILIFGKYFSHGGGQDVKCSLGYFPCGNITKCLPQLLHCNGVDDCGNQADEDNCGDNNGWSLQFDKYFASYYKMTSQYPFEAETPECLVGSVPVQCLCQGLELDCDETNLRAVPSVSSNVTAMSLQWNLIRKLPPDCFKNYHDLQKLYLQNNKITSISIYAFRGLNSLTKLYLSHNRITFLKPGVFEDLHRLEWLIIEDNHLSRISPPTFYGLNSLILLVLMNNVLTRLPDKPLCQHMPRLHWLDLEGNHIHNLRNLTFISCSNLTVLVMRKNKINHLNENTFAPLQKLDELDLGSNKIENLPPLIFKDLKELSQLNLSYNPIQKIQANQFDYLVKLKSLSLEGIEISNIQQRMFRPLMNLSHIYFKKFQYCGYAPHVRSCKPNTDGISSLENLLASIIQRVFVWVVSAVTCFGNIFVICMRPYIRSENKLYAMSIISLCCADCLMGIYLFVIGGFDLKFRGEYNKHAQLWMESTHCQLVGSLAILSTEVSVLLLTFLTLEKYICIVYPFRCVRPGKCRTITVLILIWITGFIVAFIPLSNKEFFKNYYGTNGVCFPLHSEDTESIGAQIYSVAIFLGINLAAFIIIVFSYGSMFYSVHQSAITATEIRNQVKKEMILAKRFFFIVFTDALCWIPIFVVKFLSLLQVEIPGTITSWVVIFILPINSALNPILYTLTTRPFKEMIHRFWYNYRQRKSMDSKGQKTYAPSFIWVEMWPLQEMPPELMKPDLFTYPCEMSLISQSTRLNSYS
RXFP1 ag: qHTS Assay for Agonists of the Relaxin Receptor RXFP1 | Potency, µM (series often up to 57.5 µM), inactives show at the highest dose activation, hits mostly activators | hit rate 0.3% among 370,000 | Relaxin receptor 1 (Homo sapiens), Q9HBX9 | HEK293T-RXFP1 cAMP TR-FRET, 30 min; response scale: percent of porcine relaxin response, buffer zero; active = well fitted activation curve with a large enough effect; inconclusive = small, poorly fitted or top-dose-only effect; note: potency is the fitted concentration of half-maximal effect; % is set by controls: 0 for no effect and ±100 for the full control effect; nearly all actives have a fitted effect of over 60% in size
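Agonist response is measured as cAMP accumulation in an RXFP1-transfected HEK293T line under PDE4 inhibition. Values are scaled between buffer-only and 29 nM porcine relaxin, and EC50s come from standard Hill equation fits.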
gsp agonist: qHTS for Agonist of gsp, the Etiologic Mutation Responsible for Fibrous Dysplasia/McCune-Albright Syndrome: qHTS. gsp mutant cells, cAMP HTRF, 30 min. Potency, µM (doses to about 76.9 µM), inactives show at the top dose activation (cAMP increase), actives largely listed as activators. hit rate 0.13% among 340,000. AID 624287, 2012; active = well fitted activation curve with a large enough effect; inconclusive = small, poorly fitted or top-dose-only effect, or another doubt; inactive = no such curve, though single readings can be large or run the other way; cell line not stated here;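 note: phosphodiesterase inhibitor Ro 20-1724 added with compounds to block cAMP breakdown; potency is the fitted concentration of half-maximal effect; nearly all actives have a fitted effect of over 60% in size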
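Cells stably selected in G418 were plated at 2000/well, grown 16-24 hr, then given compounds in DMSO with the PDE inhibitor […] (300 uM solution added) for 30 min at 37C; cAMP was read by HTRF.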
The depositor's hits bear a star; i = inactive; u = inconclusive; x = no result given; ! = a repeat was not active; [ ] = dose if it differs, or a comment. This is a sample that favours compounds with a hit; in the whole collection about 1.2% have one here.

SMILES	gsp antagonist	Akt phos inh	RXFP1 antagonist	RXFP1 ag	gsp agonist
COc1ccccc1-c1nnc(C2CCN(C(=O)c3cccc(C)c3)CC2)o1	x	x	-24	3%	x
O=C(NNC(=O)c1cc(-c2cccnc2)nc2ccccc12)Nc1ccc(Cl)cc1	-6%	i	-73*	0%	-10%[15.4 µM]
CC(=O)c1cc(-c2ccccc2)n(CC(=O)NCc2ccccc2C)c1C	x	x	-4	1%	x
CSCC[C@H](NC(=O)[C@H](Cc1c[nH]c2ccccc12)NC(=O)CCNC(=O)OC(C)(C)C)C(=O)N[C@@H](CC(=O)O)C(=O)N[C@@H](Cc1ccccc1)C(N)=O	x	x	-7	x	x
Cc1cccc(CCN(C(=O)c2csnn2)C(C(=O)NC2CCCC2)c2ccco2)c1 (configuration not stated)	-14%	i	-73*	3%	3%
CC(C)c1nc2sc3c(NCc4ccco4)ncnc3c2c2c1COC(C)(C)C2	24%	-104%*	-4	u	26%
Cc1cc(NC(=S)N(Cc2cccc(Br)c2)CC2CCC(C(=O)O)CC2)ccc1Cl (configuration not stated)	28µM*	i	-2	0%	6%
CCc1ccc(NC(=O)C(=O)NCC2CCCO2)cc1 (configuration not stated)	9%	i	0	0%	8%
CCOc1ccc(CCNC(=O)CCCn2c(=O)c3cccn3c3cccnc32)cc1OCC	u	x	-96*!	u	0%
COCCN(CCOC)S(=O)(=O)c1ccc(C(=O)NC2CCN(Cc3ccccc3)CC2)cc1	0%	-113%*	-5	2%	14%
Cc1cc(C(=O)NNC(=O)/C=C/c2ccccc2Cl)c(C)o1	-15%	i	-3	1%	5%
CCCCc1ccc(NC(=O)CSc2nc(=O)n(CCN(CC)CC)c3c2CCCC3)cc1	-5%	i	-16	2%	10%
Cc1oc(=O)oc1COC(=O)[C@@H]1N2C(=O)[C@@H](NC(=O)[C@H](N)c3ccccc3)[C@H]2SC1(C)C	x	x	-13	x	x
CC1Sc2ccc(S(=O)(=O)N3CCC(C(=O)NCC(C)c4ccccc4)CC3)cc2NC1=O (configuration not stated)	28µM*	i	-6	0%	u
COCC(C)N1C(=O)Cc2c1nc(N)c1c(N)nc(N3CCN(c4ccccc4F)CC3)c(C#N)c21 (configuration not stated)	-14%	i	-60*	19%	u
Cc1cc(C)c(C#N)c(SCc2ccc(F)cc2)n1	-19%	i	-7	6%	15%
CCOC(=O)/C(C#N)=C/c1cc2ccccc2nc1N1CCCCC1	3%	i	-2	14µM*	11µM*
CN(Cc1ccccc1)c1nc2c(c(=O)[nH]c(=O)n2C)n1Cc1ccccc1	13%	i	-21	3%	-4%
COc1ccc(-c2noc(N3CCC(C(=O)N(C)c4cc(Cl)ccc4OC)CC3)n2)cc1	x	x	-9	0%	x
Cc1cc(NC(=O)c2ccco2)cc(-c2nc3cc(Cl)ccc3o2)c1O	x	x	-16	11%	x
Cc1cc(C(=O)NCCN2C(=O)S/C(=C\c3cccs3)C2=O)ccc1[N+](=O)[O-]	25µM*	i	-4	1%	5%
CC1CCC(C(C)C)C(OC(=O)Cn2c(-c3ccccc3)[n+](C)c3ccccc32)C1 (configuration not stated)	3%	i	-71*	0%	u
Cc1cc(Cl)c(S(=O)(=O)NC2CCCC2)cc1OCC(=O)NC1CCCCC1	28µM*	x	-9	1%	-26%
COc1cccc(N2CCN(C(=O)c3cccc(-n4c(C)nc5cccnc54)c3)CC2)c1	x	x	u	13%	x
Cc1cc(C)cc(N(CC(=O)NCc2ccc(F)cc2)C(=O)c2snc(C(N)=O)c2N)c1	-7%	i	-15	2%	9%[15.4 µM]
SMILES	gsp antagonist	Akt phos inh	RXFP1 antagonist	RXFP1 ag	gsp agonist
COc1ccc(Oc2c(O)c3ccccc3n(C)c2=O)cc1	32µM*	i	-11	3%	-3%
Cc1cc(N2C(=O)C(O)=C(C(=O)c3cc4ccccc4o3)C2c2cccc(Br)c2)no1 (configuration not stated)	2%	i	10	16µM*	6.3µM*
O=C(OCc1ccccc1Cl)c1ccc(-c2nnn(Cc3ccccc3)n2)cc1	x	x	6	-2%	x
Cc1ccc(-c2noc(CCC(=O)NCCCN3CCN(c4ccc(F)cc4)CC3)n2)cc1	-2%	i	-15	2%	5%
CSc1oc(-c2ccc(F)cc2)nc1S(=O)(=O)c1ccccc1	12%	i	2	2%	-12%
CC(C)NC(=O)c1sc2nc(-c3cccs3)cc(-c3cccs3)c2c1N	-1%	-94%*	-3	-2%	9%
O=[N+]([O-])c1ncccc1OCc1ccc(Cl)c(Cl)c1	-18%	i	-4	2%	u
CCn1c(SCC(=O)NCc2ccc3c(c2)OCO3)nnc1-c1cccs1	-4%	-96%*	1	0%	12%
CCC(Sc1nc2cc3c(cc2c(=O)n1CCCCCC(=O)NCc1ccc2c(c1)OCO2)OCO3)C(=O)NCCCOC (configuration not stated)	x	x	-113*	0%	x
Nc1ccccc1-c1n[nH]c(=S)s1	-17%	i	-14	28µM*	u
CCCn1c(N)c(C(=O)CSc2nc3ccccc3n2CCC#N)c(=O)n(C)c1=O	14%	i	-2	11%	-22%
O=C(C#Cc1ccccc1)c1ccccc1	x	i	-107*	x	u
COc1ccc(CC(=O)Nc2ccc(S(=O)(=O)Nc3onc(C)c3C)cc2)cc1OC	2%	i	-113*	0%	-7%
O=C1C2CCCN2C(c2ccc(Br)cc2)N1c1ccc(F)cc1 (configuration not stated)	50µM*	i	x	1%	-5%
Cn1c(=O)c2c(-c3ccccc3Cl)n(-c3cc(Cl)ccc3O)cc2n(C)c1=O	x	x	u	19%	x
CCOc1ccc(S(=O)(=O)c2cn(Cc3ccc(C)cc3)c3ccc(OC)cc3c2=O)cc1	x	x	-7	7%	x
CC(C)c1ccc(NC(=O)c2cnn(-c3ccccc3)c2NC(=O)c2ccco2)cc1	40µM*	i	-18	0%	u
N#Cc1c(-c2ccccc2)nc(SCC(=O)Nc2ccccc2)[nH]c1=O	14%	i	7	26%	u
O=C(CN1CCN(C(=O)c2ccc(-c3nc4ccccc4s3)o2)CC1)Nc1ccc(F)cc1	45µM*	i	-17	0%	-51%
